Calls of active or inactive are those of the source.
Assays:
Albumin (Bos taurus) = Albumin (Bos taurus) (UniProt P02769); test: compounds binding labelled BSA control protein – biochemical, small-molecule microarray, Alexa647 label, 635/667 nm fluorescence, artefact control for SMM control protein annotation, profiling panel (AID 1118); conditions: BSA-A647 binding, fluorescence 635 nm, higher = more signal;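 also: score merges 667 nm emission intensity and signal-to-noise per printed compound spot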
Chain of Albumin (Bos taurus) (P02769 whole entry, looked up): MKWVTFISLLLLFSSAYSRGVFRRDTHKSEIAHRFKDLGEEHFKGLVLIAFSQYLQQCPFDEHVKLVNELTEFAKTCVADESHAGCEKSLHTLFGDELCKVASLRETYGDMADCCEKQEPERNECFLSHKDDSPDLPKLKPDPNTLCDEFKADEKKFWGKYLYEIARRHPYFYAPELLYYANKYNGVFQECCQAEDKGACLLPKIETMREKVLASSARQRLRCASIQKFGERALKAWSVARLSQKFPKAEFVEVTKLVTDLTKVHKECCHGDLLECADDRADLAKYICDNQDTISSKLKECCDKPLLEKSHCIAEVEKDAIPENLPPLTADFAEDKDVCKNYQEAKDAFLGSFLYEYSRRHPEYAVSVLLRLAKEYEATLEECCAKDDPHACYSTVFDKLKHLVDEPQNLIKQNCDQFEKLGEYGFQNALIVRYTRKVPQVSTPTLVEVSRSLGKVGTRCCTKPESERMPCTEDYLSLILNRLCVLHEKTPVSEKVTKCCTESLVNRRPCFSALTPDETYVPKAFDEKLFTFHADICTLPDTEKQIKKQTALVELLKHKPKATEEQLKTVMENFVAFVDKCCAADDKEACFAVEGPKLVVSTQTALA

[1] = probe aXIP binding to arrayed compounds – biochemical, NeuroSMM set, 635/667 nm fluorescence, primary screen (AID 1119); conditions: small-molecule microarray, higher = more signal, called active from +8 up or from −8 down;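 also: probe is the protein aXip251-270 applied at 1 µg/mL to compound-printed slides; binding of probe to printed compounds measured as 667 nm fluorescence plus signal to noise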
[2] = probe aNOTCH3 binding on compound microarray – biochemical, small-molecule microarray, 635/667 nm fluorescence, primary screen (AID 1120); conditions: higher = more signal;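 also: probe is a biotin-tagged antibody raised against NOTCH3 rather than NOTCH3 protein; score merges spot fluorescence near 667 nm with spot signal to noise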
[3] = probe aNOTCH2 binding on compound microarray – biochemical, small-molecule microarray, 635/667 nm fluorescence, primary screen (AID 1121); conditions: higher = more signal;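 also: score merges feature fluorescence read at 667 nm with its signal to noise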
[4] = target: Carbonic anhydrase 2 (Homo sapiens) (UniProt P00918); test: compounds binding carbonic anhydrase 2 – biochemical, small-molecule microarray, Alexa647-labelled CAII, profiling panel (AID 1122); conditions: CAII-A647 binding fluorescence, higher = more signal
[5] = COS7 lysate on small-molecule microarray, probe aHis, 635 nm (AID 1123); conditions: COS7 cell lysate, fluorescence, higher = more signal;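 also: z-score combines 667nm fluorescence intensity with signal-to-noise per printed compound spot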
[6] = probe aLAP1 signal on lysate-treated microarray – cell lysate, small-molecule microarray, COS7 lysate, primary screen (AID 1124); conditions: probe aLAP1, fluorescence, higher = more signal;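 also: lysate comes from COS7 cells expressing LAP1 and is applied at 0.3 µg/mL; score merges spot fluorescence near 667 nm with signal-to-noise over triplicate slides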
Sam68 (KHDRBS1) = test: compounds binding KHDRBS1 protein – biochemical, small-molecule microarray, 635 nm fluorescence, primary screen (AID 1125); conditions: higher = more signal;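 also: score merges 667 nm channel intensity with signal to noise over triplicate slides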
[7] = tested on: Chordin-like protein 2 (CHRDL2); test: compounds binding chordin-like 2 – biochemical, small-molecule microarray, 635 nm fluorescence, primary screen (AID 1126); conditions: fluorescence 635 nm, higher = more signal;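 also: printed compound slides probed with Chrdl2 protein at 4 µg/mL for 1 h at 4 C; score merges 667 nm emission intensity with signal to noise over three replicate slides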
[8] = target: Concanavalin-A (Canavalia ensiformis) (UniProt P02866); test: compounds binding concanavalin A lectin – biochemical, small-molecule microarray, Alexa647 label, 635 nm, artefact control for SMM control protein annotation, primary screen (AID 1127); conditions: ConA-A647 binding fluorescence, higher = more signal;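 also: z combines 667 nm emission intensity with signal-to-noise across three replicate slides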
Chain of Concanavalin-A (Canavalia ensiformis) (P02866 whole entry, looked up): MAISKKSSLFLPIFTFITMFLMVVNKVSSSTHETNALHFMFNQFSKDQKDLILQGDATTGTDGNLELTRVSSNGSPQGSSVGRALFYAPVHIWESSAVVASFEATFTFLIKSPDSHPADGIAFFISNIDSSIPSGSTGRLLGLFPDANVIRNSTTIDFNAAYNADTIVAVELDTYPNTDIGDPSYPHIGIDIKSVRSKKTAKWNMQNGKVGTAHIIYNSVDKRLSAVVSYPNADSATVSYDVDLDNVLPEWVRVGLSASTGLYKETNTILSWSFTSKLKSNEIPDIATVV

SMILES | composite z-score (Albumin (Bos taurus)) | composite Z-score [1] | composite z-score [2] | composite z-score [3] | composite z-score [4] | composite z-score [5] | composite z-score [6] | composite z-score (Sam68 (KHDRBS1)) | composite z-score [7] | composite z-score [8]
O=C1OCCC=C[C@H]2OC34C=CCN(Cn5nnc6ccccc65)C(=O)[C@H]3N(CCO)C(=O)[C@@H]4C12 (stereo not given in full) | 0.995 | 0.6 (inactive) | -0.475 | -0.227 | 0.866 | -0.403 | -0.38 | -0.75 | -1.75 | -1.75
C=C(CCCC)/C(=C/C[C@@H](OC(C)=O)c1cccc(OCCO)c1)c1cnc2ccccc2c1 | 0.0156 | 0.785 (inactive) | 0.0141 | -0.124 | 0.687 | 0.366 | -0.0843 | 0.788 | 0.777 | 0.606
O=C1OCCC/C=C\[C@H]2OC34C=CCN(c5ccc6ccccc6c5)C(=O)[C@H]3N(CCCCCO)C(=O)[C@@H]4C12 (stereo not given in full) | -0.152 | 0.328 (inactive) | -0.295 | -0.182 | 0.828 | -1.92 | -0.289 | -1.63 | -0.654 | -0.328
C=CCC(OC(C)=O)[C@@H]1[C@@H](N(Cc2ccc(-c3ccccc3)cc2)C(=O)Cc2ccc(F)cc2)c2cc(OCCCO)ccc2N1C(=O)c1ccc2ccccc2c1 (stereo not given in full) | -0.153 | -0.301 (inactive) | 0.119 | 0.0251 | 0.0176 | 0.361 | 0.225 | 0.112 | -0.132 | -1.04
CC(C)N1CC=CC23O[C@@H]4C=CCOC(=O)[C@@H]4[C@H]2C(=O)N(CCCCCO)[C@@H]3C1=O (stereo not given in full) | 1.02 | -0.194 (inactive) | -0.12 | -0.153 | 0.733 | 1.64 | 0.915 | -0.135 | -0.574 | 0.823
O=C1[C@H]2C=C(I)[C@H](C[C@@H]2OCCCCO)[C@@]12CO2 | -1.17 | 0.32 (inactive) | -0.0057 | -0.061 | 0.758 | 0.141 | 0.489 | 0.579 | -0.11 | -0.0969
N#Cc1ccc(C(O)C2C=CC3C(=O)N(c4ccccc4)C(=O)C3N2Nc2ccccc2F)cc1 (stereo not given) | 1.01 | -0.187 (inactive) | 0.173 | -0.0771 | 0.675 | 1.99 | 0.555 | 0.864 | -0.284 | 0.883
COCCCNC(=O)[C@@H]1c2ccccc2C(=O)N(Cc2ccccc2)[C@H]1c1ccc(CO)cc1 | 0.405 | 0.59 (inactive) | 0.235 | 0.13 | 0.787 | 1.48 | 1.1 | 0.814 | 0.634 | 0.458
C=CCNC(=O)[C@H]1[C@@H]2C(=O)O[C@@H](c3ccccc3)[C@@H](c3ccccc3)N2[C@@H](c2ccc(OCCO)cc2)[C@]12C(=O)Nc1ccc(C#CCC(C(=O)OC)C(=O)OC)cc12 | 0.629 | 0.612 (inactive) | 0.116 | 0.0022 | 0.328 | 1.92 | 0.979 | 1.3 | 1.24 | 1.12
CC[C@@H]1C=C(C(=O)O)[C@H](c2cccc3ccccc23)N1S(=O)(=O)c1ccc(C)cc1 | 0.8 | -0.122 (inactive) | 0.0225 | 0.0477 | 0.664 | 1.58 | 0.687 | 1.05 | 0.0837 | 0.774
Cc1ccc(S[C@]2(C(=O)NCC(C)C)CC(=O)N(Cc3cc(C(F)(F)F)cc(C(F)(F)F)c3)[C@@H]2c2ccc(CO)cc2)cc1 | 0.539 | -0.0662 (inactive) | -0.123 | 0.0362 | 0.78 | 0.586 | 1.56 | -0.309 | -0.256 | -0.512
CCCCCCc1nc(-c2ccc(-c3ccc(Cl)c(Cl)c3)o2)c(C)c2c1[Si](C(C)C)(C(C)C)OC2 | 0.13 | 0.0001 (inactive) | -0.1 | -0.166 | 0.0293 | 0.645 | -0.173 | 0.1 | -1.06 | 0.999
CCCC(=O)N(CCc1c[nH]c2ccccc12)[C@@H]1CC(C(=O)NCCO)=C[C@H](Oc2c(I)cc(CO)cc2OC)[C@H]1O | 0.0754 | -0.471 (inactive) | -0.0962 | -0.085 | 0.723 | 0.532 | -0.107 | 0.195 | 0.144 | 0.314
O=C(NC1CC1)[C@@H]1c2ccccc2C(=O)N(C2Cc3ccccc3C2)[C@H]1c1ccc(CO)cc1 | 0.378 | -0.358 (inactive) | -0.0166 | 0.0386 | 0.608 | 1.41 | 0.237 | 1.24 | 0.847 | 0.918
CCC(CC)C(O)C1C=CC2C(=O)N(c3ccccc3)C(=O)C2N1Nc1ccccc1 (stereo not given) | 0.803 | 0.62 (inactive) | 0.708 | 0.272 | 0.491 | 2.44 | 0.383 | 1.31 | 0.0429 | 1.16
C[N+](C)(C)CCCC[C@@H]1NC(=O)[C@H]2C[C@@H](C(=O)NCCCCCCNC(=O)CS)[C@@H](c3ccc(O)cc3)N2C1=O | 0.329 | -0.921 (inactive) | -0.437 | -0.0764 | 0.501 | 0.483 | 1.49 | -0.611 | 0.0077 | -2.35
C[N+](C)(C)CCCC[C@@H]1NC(=O)[C@@H]2C[C@H](C(=O)NCCCCCN)[C@H](c3ccc(O)cc3)N2C1=O | 0.877 | 1.01 (inactive) | 0.363 | 0.154 | 0.72 | 1.53 | 1.02 | 1.19 | 0.248 | 1.15
O=C1N(CCS(=O)(=O)c2ccccc2)c2ccccc2[C@@H]2OC(c3ccc(OCCCO)cc3)=N[C@]12Cc1ccccc1 | 0.484 | -0.209 (inactive) | 0.126 | -0.0244 | 0.391 | 0.898 | 0.474 | 1.3 | 0.837 | 1.12

SMILES | composite z-score (Albumin (Bos taurus)) | composite Z-score [1] | composite z-score [2] | composite z-score [3] | composite z-score [4] | composite z-score [5] | composite z-score [6] | composite z-score (Sam68 (KHDRBS1)) | composite z-score [7] | composite z-score [8]
CO[C@H]1O[C@H](CO)[C@@H](OC(=O)Nc2ccccc2)[C@@H]2OC(=O)[C@@H](Cc3ccc4ccccc4c3)C/C=C/C[C@H](Cc3ccc4ccccc4c3)C(=O)O[C@@H]12 | 0.615 | 1.08 (inactive) | -0.0371 | -0.146 | 0.324 | 1.38 | 0.313 | 1.21 | 0.34 | 0.983
O=C1C2C=CC(C(O)c3ccc4c(c3)OCO4)N(Nc3ccc([N+](=O)[O-])cc3)C2C(=O)N1c1ccccc1 (stereo not given) | 0.854 | -0.0054 (inactive) | 0.0225 | -0.104 | 0.699 | 1.15 | 0.345 | 0.597 | -0.0385 | 0.813
COC(=O)[C@@]1(CCC(=O)OC(C)(C)C)N=C(c2ccc(OCCCO)cc2)O[C@H]1c1ccccc1 | -0.735 | 0.21 (inactive) | -0.0716 | 0.0464 | 0.687 | 2.16 | 0.637 | -0.297 | 0.0741 | 0.57
COC(=O)[C@]1(Cc2ccccc2)N=C(c2ccc(OCCCO)cc2)O[C@@H]1c1ccccc1N=[N+]=[N-] | 0.165 | -0.181 (inactive) | -0.0391 | -0.122 | 0.279 | 1.59 | 0.209 | 0.3 | 0.315 | 0.666
COCCOC(=O)N1C(=O)[C@@]2(c3ccccc31)[C@H](c1ccc(OCCO)cc1)N1[C@H](c3ccccc3)[C@H](c3ccccc3)OC(=O)[C@H]1[C@@H]2C(=O)N1CCc2cc(OC)c(OC)cc2C1 | 0.642 | 0.158 (inactive) | 0.273 | -0.0021 | 0.641 | 2.4 | 1.43 | 1.28 | 0.584 | 1.16
C=CCC(OC(C)=O)[C@@H]1[C@@H](N(Cc2ccc(-c3cccc(C(F)(F)F)c3)o2)C(=O)c2cccc3ccccc23)c2cc(OCCCO)ccc2N1C(=O)Cc1ccc2ccccc2c1 (stereo not given in full) | 0.426 | 0.111 (inactive) | -0.0465 | -0.102 | 0.0886 | 0.58 | -0.0395 | 0.153 | 0.421 | -0.146
CC(=CC1CCCCC1)[C@@H](NC(=O)c1cccnc1)c1ccc(-c2ccccc2)cc1 | 0.513 | -0.8 (inactive) | -0.118 | -0.0665 | 0.0804 | 1.24 | -0.264 | -0.649 | -0.531 | 0.132
Cc1c(NC(=O)/C(C#N)=C/c2cccc([N+](=O)[O-])c2)c(=O)n(-c2ccccc2)n1C | 0.48 | -0.449 (inactive) | 0.0934 | 0.993 | 0.792 | 0.719 | 0.861 | 0.928 | 0.393 | 0.456
COc1ccccc1CN1C(=O)c2ccccc2[C@@H](C(=O)NCc2ccccc2)[C@@H]1c1ccc(CO)cc1 | 0.431 | -0.549 (inactive) | -0.293 | -0.0984 | 0.544 | 1.15 | 1.54 | 1.09 | -0.353 | 0.305
NC(=O)N1C(=O)C2C(C1=O)C1C=C(CCCO)C2C(C2CC2)N1Cc1cc2c(cc1Br)OCO2 (stereo not given) | 0.277 | 0.0861 (inactive) | 0.0242 | -0.112 | 0.877 | 0.872 | -0.0694 | -0.989 | -0.667 | -0.0295
CN(C)CCCC[C@@H]1NC(=O)[C@H]2C[C@@H](C(=O)NCCCCCN)[C@@H](c3cccc(OCCO)c3)N2C1=O | 0.878 | 0.522 (inactive) | 0.313 | 0.41 | 0.746 | 1.75 | 1.12 | 1.19 | 0.402 | 1.12
C=C(C(=O)CC[C@H](OC(C)=O)c1ccccc1OCCO)C(C)C | 0.0421 | -0.361 (inactive) | 0.029 | -0.0325 | -0.371 | -0.754 | 1.87 | -0.4 | -0.163 | -0.104
COc1cc(CO)cc(I)c1O[C@H]1C=C(C(=O)NCCO)C[C@@H](N(C(=O)c2cc3ccccc3oc2=O)C2CCCCCC2)[C@@H]1O | 0.179 | -0.161 (inactive) | 0.0084 | -0.0282 | -0.177 | -0.149 | 0.0826 | 0.0348 | 0.13 | 0.66
CCCCN1CC=CC23O[C@@H]4C=CCCOC(=O)C4[C@H]2C(=O)N(CCCCCO)[C@@H]3C1=O (stereo not given in full) | 0.438 | 0.251 (inactive) | -0.297 | -0.132 | 0.861 | -0.0221 | -0.327 | -0.444 | -0.882 | -0.131
COCC(=C=CC[C@H](O)c1cccc(OCCO)c1)CCO | 0.663 | -0.0662 (inactive) | -0.0311 | -0.166 | 0.462 | 1.44 | -0.0637 | 0.431 | 0.247 | -0.042
CC(C)[C@@H](C(=O)O)n1cc(C2(O)CCCCC2)nn1 | 0.641 | -0.283 (inactive) | 0.089 | -0.161 | 0.0232 | 0.303 | 0.0595 | 1.01 | -0.121 | 1.04
C=C(CCCC)/C(=C/C[C@H](OC(=O)c1ccncc1)c1ccc(OCCO)cc1)c1cc(C(=O)OC)ccc1OC | -0.0215 | 0.219 (inactive) | 0.167 | -0.14 | 0.644 | 0.774 | 0.354 | 0.59 | -0.257 | 0.363
